Assay results taken from PubChem BioAssay AID1159580 (chemical genetic matrix, 2015).
Out of some 5,500 compounds screened, about 2,000 (36%) were called active. About 18% were inconclusive and are not listed. No stated cut-off is given here; in the data, active means normalized growth mostly below about 0.91 (no sharp cut-off); inconclusive means no clear call, values can overlap the other calls; inactive means mostly above about 0.92. The list shows a part of the results.

Assay: chemical genetic growth profiling, strain panel (AID 1159580);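 further: tested at 20 µM; growth read once vehicle control cultures reached saturation at 30 °C; 1 = growth at the plate median or of vehicle wells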
Settings: growth OD

Measured: normalized growth

O=C(c1ccccc1)c1ccc2n1CCC2C(=O)O (stereo not drawn)
inactive: S. cerevisiae deletion strains, locus YKL009W, strain mrt4, stronger effect = lower value 0.962 | S. cerevisiae deletion strains, locus YKL068W, stronger effect = lower value 0.979 | S. cerevisiae deletion strains, locus YKL085W, strain MDH1 (second series), stronger effect = lower value 0.99 | S. cerevisiae deletion strains, locus YKL085W, strain MDH1, stronger effect = lower value 0.99 | S. cerevisiae deletion strains, locus YKL160W, strain elf1, stronger effect = lower value 1.03 | S. cerevisiae deletion strains, locus YKL190W, strain CNB1, stronger effect = lower value 0.999 | S. cerevisiae deletion strains, locus YKR001C, strain vps1, stronger effect = lower value 0.98 | S. cerevisiae deletion strains, locus YKR026C, strain gcn3, stronger effect = lower value 1 | S. cerevisiae deletion strains, locus YKR091W, strain srl3, stronger effect = lower value 0.961 | S. cerevisiae deletion strains, locus YLL001W, strain dnm1, stronger effect = lower value 1.01 | S. cerevisiae deletion strains, locus YLL026W, stronger effect = lower value 0.999 | S. cerevisiae deletion strains, locus YLL041C, strain sdh2, stronger effect = lower value 0.995 | S. cerevisiae deletion strains, locus YLR027C, strain aat2, stronger effect = lower value 0.99 | S. cerevisiae deletion strains, locus YLR039C, strain RIC1, stronger effect = lower value 1 | S. cerevisiae deletion strains, locus YLR058C, strain SHM2, stronger effect = lower value 1 | S. cerevisiae deletion strains, locus YLR102C, strain apc9, stronger effect = lower value 0.974 | S. cerevisiae deletion strains, locus YLR113W, strain HOG1, stronger effect = lower value 1.01 | S. cerevisiae deletion strains, locus YLR221C, strain rsa3, stronger effect = lower value 1.01 | S. cerevisiae deletion strains, locus YLR258W, strain gsy2, stronger effect = lower value 0.985 | S. cerevisiae deletion strains, locus YLR262C, strain YPT6 (second series), stronger effect = lower value 0.996 | S. cerevisiae deletion strains, locus YLR262C, strain YPT6, stronger effect = lower value 0.965 | S. cerevisiae deletion strains, locus YLR268W, strain sec22, stronger effect = lower value 0.97 | S. cerevisiae deletion strains, locus YLR320W, strain mms22, stronger effect = lower value 0.966 | S. cerevisiae deletion strains, locus YLR330W, strain CHS5, stronger effect = lower value 0.989 | S. cerevisiae deletion strains, locus YLR342W, strain FKS1 (second series), stronger effect = lower value 0.998 | S. cerevisiae deletion strains, locus YLR342W, strain FKS1, stronger effect = lower value 1 | S. cerevisiae deletion strains, locus YLR357W, strain rsc2, stronger effect = lower value 1.02 | S. cerevisiae deletion strains, locus YLR370C, strain arc18, stronger effect = lower value 1.01 | S. cerevisiae deletion strains, locus YLR371W, strain rom2, stronger effect = lower value 0.962 | S. cerevisiae deletion strains, locus YLR384C, strain iki3, stronger effect = lower value 0.998 | S. cerevisiae deletion strains, locus YLR418C, strain cdc73, stronger effect = lower value 0.987 | S. cerevisiae deletion strains, locus YML016C, strain PPZ1, stronger effect = lower value 0.998 | S. cerevisiae deletion strains, locus YML032C, strain rad52, stronger effect = lower value 0.991 | S. cerevisiae deletion strains, locus YML120C, strain ndi1, stronger effect = lower value 1.01 | S. cerevisiae deletion strains, locus YML124C, strain tub3, stronger effect = lower value 0.982 | S. cerevisiae deletion strains, locus YMR058W, strain fet3, stronger effect = lower value 0.978 | S. cerevisiae deletion strains, locus YMR078C, strain ctf18, stronger effect = lower value 0.968 | S. cerevisiae deletion strains, locus YMR125W, strain sto1, stronger effect = lower value 1.01 | S. cerevisiae deletion strains, locus YMR129W, stronger effect = lower value 0.995 | S. cerevisiae deletion strains, locus YMR205C, strain PFK2, stronger effect = lower value 1.01 | S. cerevisiae deletion strains, locus YMR223W, strain ubp8, stronger effect = lower value 0.972 | S. cerevisiae deletion strains, locus YMR231W, strain pep5, stronger effect = lower value 1 | S. cerevisiae deletion strains, locus YMR307W, strain GAS1, stronger effect = lower value 0.985 | S. cerevisiae deletion strains, locus YNL067W, strain RPL9B, stronger effect = lower value 1.02 | S. cerevisiae deletion strains, locus YNL071W, strain lat1, stronger effect = lower value 0.977 | S. cerevisiae deletion strains, locus YNL128W, strain TEP1, stronger effect = lower value 0.996 | S. cerevisiae deletion strains, locus YNL153C, strain GIM3, stronger effect = lower value 0.998 | S. cerevisiae deletion strains, locus YNL175C, strain NOP13, stronger effect = lower value 1 | S. cerevisiae deletion strains, locus YNL183C, strain NPR1, stronger effect = lower value 0.973 | S. cerevisiae deletion strains, locus YNL197C, strain WHI3, stronger effect = lower value 1.01 | S. cerevisiae deletion strains, locus YNL209W, strain ssb2, stronger effect = lower value 0.985 | S. cerevisiae deletion strains, locus YNL224C, strain SQS1, stronger effect = lower value 1.01 | S. cerevisiae deletion strains, locus YNL233W, strain BNI4, stronger effect = lower value 1.03 | S. cerevisiae deletion strains, locus YNL248C, strain rpa49, stronger effect = lower value 0.968 | S. cerevisiae deletion strains, locus YNL250W, strain rad50, stronger effect = lower value 0.986 | S. cerevisiae deletion strains, locus YNL271C, strain bni1, stronger effect = lower value 0.96 | S. cerevisiae deletion strains, locus YNL298W, strain CLA4, stronger effect = lower value 0.969 | S. cerevisiae deletion strains, locus YNL307C, strain MCK1, stronger effect = lower value 0.976 | S. cerevisiae deletion strains, locus YNL322C, strain KRE1 (second series), stronger effect = lower value 0.982 | S. cerevisiae deletion strains, locus YNL322C, strain KRE1, stronger effect = lower value 1.01 | S. cerevisiae deletion strains, locus YNR049C, strain mso1, stronger effect = lower value 0.983 | S. cerevisiae deletion strains, locus YNR052C, strain pop2, stronger effect = lower value 0.97 | S. cerevisiae deletion strains, locus YOL006C, strain TOP1, stronger effect = lower value 1.05 | S. cerevisiae deletion strains, locus YOL012C, strain htz1 0.945 | S. cerevisiae deletion strains, locus YOL147C, strain pex11, stronger effect = lower value 0.982 | S. cerevisiae deletion strains, locus YOR001W, strain rrp6, stronger effect = lower value 1.01 | S. cerevisiae deletion strains, locus YOR061W, strain CKA2, stronger effect = lower value 0.997 | S. cerevisiae deletion strains, locus YOR069W, strain VPS5, stronger effect = lower value 0.994 | S. cerevisiae deletion strains, locus YOR070C, strain gyp1, stronger effect = lower value 1 | S. cerevisiae deletion strains, locus YOR080W, strain dia2, stronger effect = lower value 1.01 | S. cerevisiae deletion strains, locus YOR083W, strain WHI5 (second series), stronger effect = lower value 1.03 | S. cerevisiae deletion strains, locus YOR083W, strain WHI5, stronger effect = lower value 1.04 | S. cerevisiae deletion strains, locus YOR106W, strain vam3, stronger effect = lower value 1.03 | S. cerevisiae deletion strains, locus YOR136W, strain idh2, stronger effect = lower value 0.971 | S. cerevisiae deletion strains, locus YOR144C, strain elg1, stronger effect = lower value 0.982 | S. cerevisiae deletion strains, locus YOR184W, strain ser1, stronger effect = lower value 0.964 | S. cerevisiae deletion strains, locus YOR231W, strain MKK1, stronger effect = lower value 1.02 | S. cerevisiae deletion strains, locus YOR265W, strain rbl2, stronger effect = lower value 1 | S. cerevisiae deletion strains, locus YOR270C, strain vph1, stronger effect = lower value 0.972 | S. cerevisiae deletion strains, locus YOR290C, strain snf2, stronger effect = lower value 0.962 | S. cerevisiae deletion strains, locus YOR316C, strain cot1, stronger effect = lower value 0.956 | S. cerevisiae deletion strains, locus YPL051W, strain arl3, stronger effect = lower value 1.04 | S. cerevisiae deletion strains, locus YPL055C, strain LGE1, stronger effect = lower value 1.02 | S. cerevisiae deletion strains, locus YPL078C, strain atp4, stronger effect = lower value 1.01 | S. cerevisiae deletion strains, locus YPL106C, strain sse1, stronger effect = lower value 0.978 | S. cerevisiae deletion strains, locus YPL240C, strain hsp82, stronger effect = lower value 1 | S. cerevisiae deletion strains, locus YPL256C, strain CLN2, stronger effect = lower value 1.01 | S. cerevisiae deletion strains, locus YPR119W, strain clb2, stronger effect = lower value 0.961 | S. cerevisiae deletion strains, locus YPR141C, strain kar3, stronger effect = lower value 0.977 | S. cerevisiae deletion strains, locus YPR163C, strain tif3, stronger effect = lower value 0.978 | S. cerevisiae deletion strains, locus YPR167C, strain met16, stronger effect = lower value 0.976 | S. cerevisiae deletion strains, strain wtn01, stronger effect = lower value 0.985 | S. cerevisiae strains, strain wild type, stronger effect = lower value 1
